Source: PubChem BioAssay (National Center for Advancing Translational Sciences (NCATS))
HCMV antiviral – inhibitors of human cytomegalovirus; actives 4.5% (n = 410,000); activity change, negative = inhibition, % at 57.5 µM; HFF cells, HCMV-luciferase reporter, 72 h; active compounds read low; in the data active = activity change below about -60%; inconclusive = no clear call, values can overlap the other calls; inactive = above about -39%
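Inhibition of viral replication was scored as loss of reporter luminescence in HFFs infected with HCMV-luciferase (MOI 1 PFU/cell) for 72 h; compounds tested at 2 doses, normalized to buffer and Salinomycin controls.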
LASV entry inh – blocks Lassa virus binding to or entry into cells | Lassa virus pseudotype entry inhibition, cell reporter | AID 540256 | actives 1.2% (n = 300,000) | Potency, µM (series often up to 37.9 µM), hits mostly inhibitors; calls by dose curve; tested in HEK293 cells; note: nearly all actives have a fitted effect of over 50% in size
Marburg entry inh – Marburg virus entry inhibition; Marburg virus pseudotyped entry inhibition, cell reporter; Potency, µM (top dose mostly 37.8 µM), most hits filed as inhibitors; actives 1.8% (n = 300,000); calls by dose curve; tested in HEK293 cells
FMDV inh – blocks foot and mouth disease virus; FMDV antiviral cell-based qHTS; Potency, µM (doses to about 57.9 µM), usual class: inhibitors; actives 1.2% (n = 410,000); calls by dose curve; tested in HEK293T cells; note: read-out not given here; nearly all actives have a fitted effect of over 45% in size
Vaccinia Venus – inhibitors of vaccinia virus (Venus reporter); Potency, µM (titrated, usually from 36.5 µM), hits mostly inhibitors; Vaccinia virus Venus reporter expression, fluorescence; actives 0.46% (n = 330,000); AID 720580; calls by dose curve; tested in A549 cells; note: nearly all actives have a fitted effect of over 30% in size
VACV mCherry inh – vaccinia inhibition (mCherry reporter); Potency, µM (doses to about 36.5 µM), actives largely listed as inhibitors; Vaccinia virus mCherry reporter infection, fluorescence; actives 0.63% (n = 310,000); calls by dose curve; tested in A549 cells; note: nearly all actives have a fitted effect of over 35% in size
Hits are given with their value; ! = not confirmed by another sample; [ ] = dose if it differs, or a comment. This is a sample that favours compounds with a hit; in the whole collection about 6.5% have one here.

Results for Cc1ccccc1C(=O)Nc1ccc2c(c1)OCCO2 ?
HCMV antiviral: inactive; FMDV inh: inactive

How did Cc1ccc(CNC(=O)c2ccc(Cn3c(=O)c4ccccc4n(CC(=O)Nc4c(C)cc(C)cc4C)c3=O)cc2)cc1 do in these assays?
HCMV antiviral: inactive; LASV entry inh: inactive; Marburg entry inh: inactive; FMDV inh: inactive; Vaccinia Venus: inconclusive; VACV mCherry inh: inconclusive

What do the screens show for `CCC(C)NCCOCCOc1ccc(Cl)c(C)c1C` (configuration not stated)?
HCMV antiviral: -83; LASV entry inh: inconclusive; Marburg entry inh: inconclusive; FMDV inh: inconclusive; Vaccinia Venus: inconclusive; VACV mCherry inh: inactive

What do the screens show for `Cc1ccc(N2C(=O)NC(=O)/C(=C\C=C\c3ccco3)C2=O)cc1`?
HCMV antiviral: -100; FMDV inh: 20µM

Results for CC1(C)CC(=O)C(=Cc2cn(-c3ccccc3)nc2-c2ccc(Cl)cc2)C(=O)C1 ?
HCMV antiviral: inactive; LASV entry inh: inactive; Marburg entry inh: inactive; FMDV inh: inconclusive; Vaccinia Venus: inactive

How did COc1ccccc1NC(=O)c1cc(-c2ccc(OC)c(OC)c2)nc2ccccc12 do in these assays?
HCMV antiviral: inactive; LASV entry inh: inactive; Marburg entry inh: inactive; FMDV inh: inactive; Vaccinia Venus: inactive; VACV mCherry inh: inactive

Results for Cn1cc(CNCc2ccc(OC(F)(F)F)cc2)c(-c2ccc3c(c2)OCCO3)n1 ?
HCMV antiviral: -81; FMDV inh: inconclusive

How did COc1cc(Cl)c(C)cc1NC(=O)CN1c2ccccc2S(=O)(=O)c2ccccc21 do in these assays?
HCMV antiviral: inactive; LASV entry inh: inactive; FMDV inh: inactive; Vaccinia Venus: inactive; VACV mCherry inh: inactive

Results for O=C(NC1CCCCC1)c1cc2c(cc1Cl)N1CCCCCC1=NS2(=O)=O ?
HCMV antiviral: -97; LASV entry inh: inactive; Marburg entry inh: inactive; FMDV inh: inactive; Vaccinia Venus: inactive; VACV mCherry inh: inactive

How did CN(Cc1ccc(Cl)cc1)C(=O)CCl do in these assays?
HCMV antiviral: -64; FMDV inh: 25µM

What do the screens show for `Cc1ccc2nc(NC(=O)c3ccc(OCC4CCCO4)cc3)sc2c1` (configuration not stated)?
HCMV antiviral: -83.9; LASV entry inh: inconclusive; Marburg entry inh: inconclusive; FMDV inh: inconclusive; Vaccinia Venus: inactive; VACV mCherry inh: inactive

What do the screens show for `Clc1ccc2c(N3CCCC3)ccnc2c1`?
HCMV antiviral: inconclusive; LASV entry inh: inactive; Marburg entry inh: inactive; FMDV inh: inactive

Results for CCc1ccc(/C=C/C(=O)c2cc(Br)ccc(=O)c2O)cc1 ?
HCMV antiviral: -106; LASV entry inh: inconclusive; Marburg entry inh: inconclusive; FMDV inh: inactive; Vaccinia Venus: inconclusive

Results for Cc1ccc(C)c(N2CCN(C(=O)C3CCCN(c4ncnc5c4nc4n5CCCCC4)C3)CC2)c1 (configuration not stated) ?
HCMV antiviral: -69; FMDV inh: inconclusive

How did CC1CCc2[nH]c3ccc(C(=O)N(C)CC(=O)Nc4ccccc4Br)cc3c2C1 (configuration not stated) do in these assays?
HCMV antiviral: inactive; LASV entry inh: inconclusive; Marburg entry inh: inconclusive; FMDV inh: inconclusive; Vaccinia Venus: inactive; VACV mCherry inh: inconclusive

What do the screens show for `O=c1c2ccccc2c(/C=N/c2ncn[nH]2)c(O)n1Cc1ccccc1`?
HCMV antiviral: -82!; LASV entry inh: inactive; Marburg entry inh: inconclusive; FMDV inh: inactive; Vaccinia Venus: inconclusive; VACV mCherry inh: inconclusive

Results for Cn1c(=O)c2c(nc(NCCc3ccccc3)n2Cc2ccc(Cl)cc2)n(C)c1=O ?
HCMV antiviral: -82; LASV entry inh: inactive; Marburg entry inh: inactive; FMDV inh: inconclusive; Vaccinia Venus: inconclusive; VACV mCherry inh: inconclusive

What do the screens show for `COC(=O)CN1C(=O)CSc2ccc(S(=O)(=O)Nc3cccc(Cl)c3C)cc21`?
HCMV antiviral: inactive; LASV entry inh: inactive; FMDV inh: inactive; Vaccinia Venus: inactive; VACV mCherry inh: inactive

What do the screens show for `C=CS(=O)(=O)N(Cc1ccccc1)[C@H](CO)CC(C)C`?
HCMV antiviral: inactive; FMDV inh: inactive; Vaccinia Venus: 1.1µM; VACV mCherry inh: inconclusive

How did Cn1c(N2CCN(C(=O)NC34CC5CC(CC(C5)C3)C4)CC2)nc2ccccc21 do in these assays?
HCMV antiviral: inactive; LASV entry inh: inactive; Marburg entry inh: inactive; FMDV inh: inactive

How did Cc1ccc(C)c(CN2CCc3nnc(CNC(=O)c4cc(C)oc4C)n3CC2)c1 do in these assays?
FMDV inh: inactive; Vaccinia Venus: inactive; VACV mCherry inh: inactive

Results for ON=C1c2ccccc2-c2ccccc21 ?
HCMV antiviral: inactive; FMDV inh: inactive

How did C=CCC12C=C(OC)C(=O)C(C1=O)C1c3ccccc3CC12 (configuration not stated) do in these assays?
LASV entry inh: inconclusive; Marburg entry inh: inactive

How did COc1ccc(NCc2cccnc2)cc1 do in these assays?
HCMV antiviral: -86; LASV entry inh: inactive; Marburg entry inh: inactive; FMDV inh: inactive; Vaccinia Venus: inactive; VACV mCherry inh: inconclusive

What do the screens show for `Cc1cccc(C)c1NC(=O)Cn1c(=O)n(Cc2ccc(C(=O)NCc3ccco3)cc2)c(=O)c2sccc21`?
HCMV antiviral: -66; LASV entry inh: inconclusive; Marburg entry inh: inactive; FMDV inh: inactive; Vaccinia Venus: inactive; VACV mCherry inh: inactive

What do the screens show for `CCCn1c(SCC(=O)NC2CCCC2)nnc1-c1cccnc1`?
HCMV antiviral: inactive; Marburg entry inh: inconclusive; FMDV inh: inactive; Vaccinia Venus: inactive; VACV mCherry inh: inactive

Results for CCCCC1(CO)C(=O)N(c2ccccc2)N(c2ccccc2)C1=O ?
HCMV antiviral: inactive; LASV entry inh: inactive; Marburg entry inh: inconclusive; FMDV inh: inactive; Vaccinia Venus: inactive; VACV mCherry inh: inactive

How did COc1cccc(Nc2nc(-c3sc(NC(=O)c4ccccc4)nc3C)cs2)c1 do in these assays?
HCMV antiviral: -61; FMDV inh: inactive; Vaccinia Venus: inconclusive; VACV mCherry inh: inactive

Results for Cc1ccc2nc(-c3ccc(C)o3)c(Nc3ccc(Cl)cc3)n2c1 ?
Vaccinia Venus: inactive; VACV mCherry inh: inactive

Results for Clc1ccc(-c2csc3ncnc(Cl)c23)cc1 ?
HCMV antiviral: inactive; LASV entry inh: inactive; Marburg entry inh: inactive; FMDV inh: inconclusive; Vaccinia Venus: inactive; VACV mCherry inh: inactive

How did COC(=O)CC=C[C@@H](C)[C@@H](C=NO[C@H](C)c1cn([C@@H]2COC[C@@H]2O)nn1)N[S+](=O)([O-])c1ccc(C)cc1 do in these assays?
Marburg entry inh: inactive

What do the screens show for `O=C(NCc1cccs1)C(=O)c1cn(CC(=O)N2CCOCC2)c2ccccc12`?
HCMV antiviral: -95.5; LASV entry inh: inactive; Marburg entry inh: inactive; FMDV inh: inactive; Vaccinia Venus: inactive; VACV mCherry inh: inactive
